# From PubChem BioAssay (NCATS)
# Active and inactive are the calls of the source. Calls come from the whole dose curve; as a rule, active = well fitted curve in the direction sought with a large enough effect; inconclusive = small, poorly fitted or top-dose-only effect, or another doubt; inactive = no such curve, though single readings can be large or run the other way. Residues, ends and D or L forms follow the SMILES beside them. *: point of attachment. Cbz = O=C(OCc1ccccc1)*
# Target: Thyrotropin receptor (Homo sapiens) (UniProt P16473)
# Experiment: qHTS Assay for Antagonists of the Thyroid Stimulating Hormone Receptor (AID 488980)
# Settings: TSHR-expressing cells, cAMP antagonist read-out; series mostly up to 57.5 µM
# Description: TSH is an alpha/beta heterodimeric glycoprotein hormone secreted from the anterior pituitary gland which belongs to the glycoprotein hormone family. The actions of TSH are mediated by a seven-transmembrane receptor, which upon TSH binding couples preferentially to the G-alpha (s) protein (Gs), resulting in activation of adenylate cyclase and increase in cyclic adenosine 3', 5' monophosphate (cAMP). The TSH receptor (THSR) is mainly expressed in thyroid follicular cells and regulates their growth and function. This cell based assay was conducted on a TSHR transfected HEK 293 cell line, measuring cAMP stimulation using antibody-based Homogeneous Time Resolved Fluorescence (HTRF).
# Our goal is to identify small molecules that will inhibit (antagonize) the thyroid-stimulating hormone receptor (TSHR), a member of the 7 transmembrane-spanning receptor (7TMR) family of cell surface receptors. TSHR-mediated hyperthyroidism is important in thyroid pathology. The development of small molecule antagonists of TSHR may lead to therapeutic approaches for TSHR-mediated hyperthyroidism caused by constitutively activating mutations or stimulating auto-antibodies associated with Graves' disease. Graves' disease is the leading cause of hyperthyroidism and is caused by autoantibodies that stimulate TSHR (TsAbs) causing thyroid growth and unregulated overproduction of thyroid hormones and existing treatments have liabilities (agranulocytosis). In addition, TSHRs are known to be expressed in multiple extrathyroidal tissues including bone, brain, kidney, testis, fat and cells of the immune system but the role of the TSHR in these tissues is not clear. Therefore, TSHR antagonists/inverse agonists could be used as probes of extrathyroidal TSHR function. Finally, TSHR inverse agonists, which are a subclass of antagonists that inhibit agonist-independent (or basal or constitutive) TSHR signaling, could be used to inhibit TSH-independent signaling in patients with recurrent or metastatic thyroid cancer who are receiving thyroid hormone to suppress TSH.
# An anti cAMP antibody contains a fluorescent cryptate tag (excitation 337 nm; emission 620 nm) and the acceptor is cAMP-d2 (excitation 620 nm; emission 665 nm). When antibody and cAMP-d2 interact and are excited by a 337 nm light, a FRET occurs resulting in emission at 665 nm. The assay is competition between cAMP-d2 and cAMP (from the cell lysate). The homogeneous protocol allows for one step dispense after stimulation that is automation friendly.
# Step, Parameter, Value, Description
# 1, Cells, 3 uL, 2000 TSHR freshly harvested cells/well 1536 TC treated White solid bottom plate (Cells resuspended in 10 mM HEPES buffered HBSS and 70 uM RO 20-1724)
# 2, Compound, 23 nL, Libraries and controls
# 3, Compound, 1 uL, EC80 TSH (4 nM final)
# 5, Reagent, 2 uL, cAMP antibody diluted 1:20 in lysis buffer
# 6, Time, 30 minutes, Room temperature
# 7, Detector, HTRF settings, Viewlux
# Thyrotropin receptor (Homo sapiens), sequence (P16473 whole entry, looked up): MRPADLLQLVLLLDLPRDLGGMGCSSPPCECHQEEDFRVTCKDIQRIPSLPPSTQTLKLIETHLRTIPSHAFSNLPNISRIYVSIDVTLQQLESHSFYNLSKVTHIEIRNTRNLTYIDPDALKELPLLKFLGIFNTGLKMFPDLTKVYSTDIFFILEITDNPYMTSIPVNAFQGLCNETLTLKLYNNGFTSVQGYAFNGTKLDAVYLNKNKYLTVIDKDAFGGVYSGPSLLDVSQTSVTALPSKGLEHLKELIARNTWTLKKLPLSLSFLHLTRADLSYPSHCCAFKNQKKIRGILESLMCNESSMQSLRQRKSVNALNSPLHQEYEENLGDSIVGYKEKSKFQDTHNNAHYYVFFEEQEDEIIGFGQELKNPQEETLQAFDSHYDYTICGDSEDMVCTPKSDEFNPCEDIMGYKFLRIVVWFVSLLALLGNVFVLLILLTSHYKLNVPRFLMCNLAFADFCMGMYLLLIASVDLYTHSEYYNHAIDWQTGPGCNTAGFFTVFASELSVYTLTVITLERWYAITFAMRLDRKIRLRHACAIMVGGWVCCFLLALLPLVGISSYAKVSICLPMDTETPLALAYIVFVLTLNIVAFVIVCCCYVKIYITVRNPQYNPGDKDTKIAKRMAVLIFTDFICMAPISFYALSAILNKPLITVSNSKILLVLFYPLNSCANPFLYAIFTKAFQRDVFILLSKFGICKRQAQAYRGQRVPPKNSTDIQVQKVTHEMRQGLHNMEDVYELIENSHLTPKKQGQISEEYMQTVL
row,Compound,outcome
1,CCCN(CCc1ccccc1)C1CCc2c(O)cccc2C1 (stereo not given),inactive
2,O=C(c1ccc2c(c1)OCCO2)N1CCCCC1,inactive
3,Cc1cc2c(cc1Cl)N(C(=O)Nc1ccnc3ccccc13)CC2,inactive
4,CN(C)C(=O)/N=N/C(=O)N(C)C,inactive
5,CC(=O)O[C@H]1CC2(C)[C@@H](C[C@@H](O)[C@H]3[C@@]4(C)CC[C@@H](O)[C@@H](C)[C@@H]4CC[C@@]32C)C1=C(CCC=C(C)C)C(=O)O (stereo not given in full),inactive
6,O=C1Nc2ccc(I)cc2/C1=C/c1cc(Br)c(O)c(Br)c1,inactive
7,N[C@H](C(=O)O)[C@H]1C[C@@H]1C(=O)O,inactive
8,O=C(O)Cc1ccc(O)c(O)c1,inactive
9,CCCCCC(O)CCCC(=O)O (stereo not given),inactive
10,COC(=O)C1=C(C)NC(C)=C([N+](=O)[O-])C1c1ccccc1C(F)(F)F (stereo not given),inactive
11,CCC1(O)CC2CN(CCc3c([nH]c4ccccc34)[C@@](C(=O)OC)(c3cc4c(cc3OC)N(C=O)C3[C@]45CCN4CC=C[C@@](CC)([C@@H](OC(C)=O)[C@]3(O)C(=O)OC)[C@H]45)C2)C1 (stereo not given in full),inactive
12,Cc1nc(N=Nc2ccc(S(=O)(=O)O)cc2S(=O)(=O)O)c(COP(=O)(O)O)c(C=O)c1O,inactive
13,COC(=O)C(N)Cc1ccc(Cl)cc1 (stereo not given),inactive
14,N=S(=O)(O)Cc1noc2ccccc12,inactive
15,C=CCN1CCc2cc(O)c(O)cc2C(c2ccccc2)C1 (stereo not given),inactive
16,CCN(CC)CCOC(=O)c1cc(Cl)c(N)cc1OC,inactive
17,CCCCOc1cc(CC2CNC(=O)N2)ccc1OC (stereo not given),inactive
18,CC1C(=O)N(C)C(=O)c2nc[nH]c21 (stereo not given),inactive
19,CNC(=O)c1cc2c(cn1)[nH]c1ccccc12,inactive
20,CCCn1c(=O)c2[nH]c(C3CCCC3)nc2n(CCC)c1=O,inactive

row,Compound,outcome
1,CCn1c(=O)[nH]c2cc(Cl)c(Cl)cc21,inactive
2,CC1CCN(CC[C@H]2CCCN2S(=O)(=O)c2cccc(O)c2)CC1,inactive
3,COc1cc(C(O)C(=O)O)ccc1O (stereo not given),inactive
4,CC(N)(C(=O)O)c1ccc(C(=O)O)cc1 (stereo not given),inactive
5,CCCc1c(-c2ccc(O)cc2)nn(-c2ccc(O)cc2)c1-c1ccc(O)cc1,inactive
6,CC(C)[C@H](NC(=O)OCc1ccccc1)C(=O)N[C@H](C=O)Cc1ccccc1 (Cbz-Val-Phe-aldehyde),inactive
7,OCC1NCC(O)C(O)C1O (stereo not given),inactive
8,O=[N+]([O-])c1cccc2c(Br)[nH]nc12,inactive
9,OC1(c2ccc(Cl)cc2)CCN(Cc2c[nH]c3ccccc23)CC1,inactive
10,CC#CCOC(=O)c1c(C)nc2sc3c(c2c1N)CCC(O)C3 (stereo not given),inactive
11,N=C(N)SCCN,inactive
12,Nn1nnc2ccccc21,inactive
13,Nc1ccc(N2C(=O)c3ccccc3C2=O)c(Cl)c1,inactive
14,Cn1c(=O)[nH]c2ncn(C)c2c1=O,inactive
15,O=C(OCCN1CCOCC1)C1(c2ccccc2)CCCCC1,inactive
16,N=C(N)c1ccc(N)cc1,inactive
17,Nc1nc2[nH]c(=O)cnc2c(=O)[nH]1,inactive
18,CCCCCCCC/C=C\CCCCCCCC(=O)NCCc1ccc(O)c(O)c1,inactive
19,C=CCN1CCc2c(cc(O)c(O)c2Br)[C@@H](c2ccccc2)C1,inactive
20,NS(=O)(=O)c1cccc2c1c([N+](=O)[O-])cc1nc(O)c(O)nc12,inactive
